In one assay the test system is Staphylococcus aureus. Put plainly: Antibacterial activity against Staphylococcus aureus MRSA ATCC 43300 (CO-ADD:GP_020); MIC in CAMBH media using NBS plates, by Resazurin F(560/590). The class given is functional. The settings on record: Concentration 20 uM, ASSAY_TEST Inhibition of Bacterial Growth, detection method Resazurin, Fluorescence (ex560/em590), MEDIA CAMHB, plate type 384well, CORNING #3640, time 18 hr.

The test system of another assay is Acinetobacter baumannii. In words: Antibacterial activity against Acinetobacter baumannii ATCC 19606 (CO-ADD:GN_034); MIC in CAMBH media using NBS plates, by Resazurin F(560/590). The format is functional. The settings on record: Concentration 20 uM, ASSAY_TEST Inhibition of Bacterial Growth, detection method Resazurin, Fluorescence (ex560/em590), MEDIA CAMHB, plate type 384well, CORNING #3640, time 18 hr.

For the next assay, the system named is Escherichia coli. Put plainly: Antibacterial activity against Escherichia coli ATCC 25922 (CO-ADD:GN_001); MIC in CAMBH media using NBS plates, by Resazurin F(560/590). The class given is functional. The settings on record: Concentration 20 uM, ASSAY_TEST Inhibition of Bacterial Growth, detection method Resazurin, Fluorescence (ex560/em590), MEDIA CAMHB, plate type 384well, CORNING #3640, time 18 hr.

In the next assay the test system is Klebsiella pneumoniae. The following applies: Concentration 20 uM; ASSAY_TEST Inhibition of Bacterial Growth; detection method Absorption (OD600); MEDIA CAMHB; plate type 384well; NBS; CORNING #3640; time 18 hr.
The test system of a further assay is Candida albicans. The settings on record: 20 µM.
The test system of a further assay is Cryptococcus neoformans. The following applies: Concentration 20 uM; ASSAY_TEST Inhibition of Fungal Growth; detection method Resazurin; Absorption (OD600-OD570); plate type 384well; NBS; CORNING #3640.

SMILES strings stand for the structures. For part of these data: Results with a measured potency or affinity are listed apart.

Our source for the Inhibition values is ChEMBL document CHEMBL4296182, “CO-ADD screening of NIH NCI Diversity Set V”.

In the case of `FC(F)(F)c1cccc(OCC2CN=C(S)O2)c1` (centres undefined), the Inhibition in the assay with Staphylococcus aureus was 8.92%; in the assay with Acinetobacter baumannii, 11.68%; with Escherichia coli it was -6.27%; in the assay with Klebsiella pneumoniae, 16.05%; in the assay with Candida albicans, 8.74%; with Cryptococcus neoformans it was 3.63%.
As for `CCNc1nc(NC(C)C)nc(-c2ccncc2)n1`, the Inhibition with Staphylococcus aureus was 6.99%; in the assay with Acinetobacter baumannii, -1.34%; in the assay on Escherichia coli, 9.95%; with Klebsiella pneumoniae it was 10%; with Candida albicans, 1.8%; in the assay on Cryptococcus neoformans, -10.92%.
Consider `CC(C)(C)CC(C)(C)N1CN=C(S)NC1`, for which the Inhibition in the assay on Staphylococcus aureus was 14.76%; in the assay with Acinetobacter baumannii, 8.83%; in the assay with Escherichia coli, 1.22%; in the assay with Klebsiella pneumoniae, 6.38%; in the assay with Candida albicans it was 1.25%; with Cryptococcus neoformans, -7.67%.
`O=c1nc2onnc2c(/C=N\O)[nH]1`: the Inhibition in the assay on Staphylococcus aureus is 11.4%; in the assay on Acinetobacter baumannii it was -9.04%; in the assay on Escherichia coli it was 10.25%; in the assay with Klebsiella pneumoniae it was 15.41%; in the assay with Candida albicans, -0.67%; in the assay with Cryptococcus neoformans it was -3.06%.
For the compound `CC(C)(c1cc(Cl)c(O)c(CN2CCOCC2)c1)c1cc(Cl)c(O)c(CN2CCOCC2)c1`, the Inhibition with Staphylococcus aureus is -6.13%; in the assay with Acinetobacter baumannii it was 0.12%; in the assay on Escherichia coli, 12.95%; in the assay on Klebsiella pneumoniae, 0.6%; in the assay on Candida albicans, -1.62%; in the assay on Cryptococcus neoformans, -0.13%.
For `COC(=O)c1c(-c2ccccc2)[nH]c(-c2nccc3ccccc23)c1C(=O)OC`, the Inhibition was 3.54% in the assay on Staphylococcus aureus; 6.34% in the assay on Acinetobacter baumannii; 1.46% in the assay with Escherichia coli; 12.08% with Klebsiella pneumoniae; 2.5% with Candida albicans; -2.2% with Cryptococcus neoformans.
As to `CC(C)=CCC/C(C)=C\C(N)=O`, the Inhibition was -1.13% in the assay on Staphylococcus aureus; -1.29% in the assay on Acinetobacter baumannii; 11.31% with Escherichia coli; -1.44% with Klebsiella pneumoniae; -0.52% in the assay with Candida albicans; -3.28% with Cryptococcus neoformans.
In the case of `Cn1c2c(c(=O)n(C)c1=O)NC1(N2)C(=O)Nc2ccccc21` (centres undefined), the Inhibition in the assay with Staphylococcus aureus is 7.94%; in the assay on Acinetobacter baumannii, -15.14%; with Escherichia coli it was 2.31%; in the assay on Klebsiella pneumoniae it was 1.11%; in the assay with Candida albicans, 4.78%; in the assay on Cryptococcus neoformans, -2.52%.
On to `O=C(O)c1ccc2c(c1Nc1ccccc1)C(=O)c1ccccc1C2=O`, for which the Inhibition in the assay with Staphylococcus aureus is 9.32%; in the assay on Acinetobacter baumannii, -23.2%; in the assay with Escherichia coli, 18.5%; with Klebsiella pneumoniae it was 7%; in the assay on Candida albicans, 1.26%; with Cryptococcus neoformans, -10.37%.
For the compound `Nc1ccn(C2OC(CCl)C(O)C2O)c(=O)n1` (centres undefined), the Inhibition is 16.82% in the assay on Staphylococcus aureus; -8.52% in the assay with Acinetobacter baumannii; 10.09% in the assay on Escherichia coli; 13.7% with Klebsiella pneumoniae; 0.99% with Candida albicans; -4.88% with Cryptococcus neoformans.
Turning to `Oc1cc(-n2cccn2)c(O)cc1-n1cccn1`, the Inhibition in the assay on Staphylococcus aureus is 6.47%; in the assay with Acinetobacter baumannii, 8.87%; in the assay on Escherichia coli it was -3.84%; with Klebsiella pneumoniae, 16.86%; with Candida albicans, 25.5%; in the assay on Cryptococcus neoformans, -4.6%.
On to `Oc1cc(-c2ccc(Cl)cc2)nc2ccccc12`, for which the Inhibition in the assay with Staphylococcus aureus is 0.37%; with Acinetobacter baumannii, 13%; in the assay on Escherichia coli, -1.34%; with Klebsiella pneumoniae, 16.07%; in the assay on Candida albicans, 18.1%; with Cryptococcus neoformans it was 5.32%.
Turning to `CCOC(=O)c1[nH]c(C(=O)O)c(OC(=O)CC)c1C`, the Inhibition is 3.4% with Staphylococcus aureus; 12.19% in the assay with Acinetobacter baumannii; 5.33% in the assay on Escherichia coli; 12.1% in the assay with Klebsiella pneumoniae; 11.4% in the assay with Candida albicans; -14.68% in the assay on Cryptococcus neoformans.
With `O=C(Nc1nnc(C(F)(F)F)s1)c1c(F)cccc1F`, the Inhibition in the assay on Staphylococcus aureus worked out at 18.6%; in the assay with Acinetobacter baumannii it was 12.37%; with Escherichia coli, 3.33%; in the assay on Klebsiella pneumoniae it was 14.22%; in the assay on Candida albicans it was 14.6%; with Cryptococcus neoformans, 22.23%.
Turning to `Nc1cc(-c2ccccc2)ccc1O`, the Inhibition in the assay on Staphylococcus aureus is 13.15%; with Acinetobacter baumannii it was -7.9%; with Escherichia coli it was 6.67%; in the assay with Klebsiella pneumoniae, 17.45%; in the assay on Candida albicans, 4.12%; in the assay with Cryptococcus neoformans it was -0.33%.
As for `N#C/C(=C\c1ccc[nH]1)C(=O)c1ccccc1`, the Inhibition with Staphylococcus aureus was 9.96%; with Acinetobacter baumannii it was 7.21%; with Escherichia coli it was 0.79%; with Klebsiella pneumoniae it was 8.89%; with Candida albicans, 10.3%; in the assay on Cryptococcus neoformans it was -7.32%.
On to `O=C(c1cccnc1)N1CCN(c2ccccc2Cl)CC1`, for which the Inhibition was 7.8% in the assay on Staphylococcus aureus; -13.63% with Acinetobacter baumannii; 10.26% with Escherichia coli; 11.81% in the assay on Klebsiella pneumoniae; 2.66% with Candida albicans; -13.57% in the assay with Cryptococcus neoformans.
Take `COc1ccc(/N=N/c2c(N)n[nH]c2N)cc1`: the Inhibition is 9.98% in the assay with Staphylococcus aureus; -10.61% in the assay on Acinetobacter baumannii; 6.79% in the assay on Escherichia coli; 12.54% in the assay on Klebsiella pneumoniae; 3.82% in the assay with Candida albicans; -6.57% in the assay with Cryptococcus neoformans.
With `CC(=O)Nc1ccc(OC(=O)Oc2ccc(NC(C)=O)cc2)cc1`, the Inhibition is 37.09% in the assay with Staphylococcus aureus; -4.35% with Acinetobacter baumannii; 7.78% in the assay with Escherichia coli; 22.87% in the assay on Klebsiella pneumoniae; 5.36% in the assay on Candida albicans; -3.28% in the assay on Cryptococcus neoformans.
